Records with an inconclusive call do not appear. Calls of active or inactive are those of the source. The call rests on the fitted dose curve; in most records, active means well fitted inhibition curve with a large enough effect; inconclusive means small, poorly fitted or top-dose-only effect; inactive means flat fitted curve, though single readings scatter.
These molecules were tested against Ubiquitin carboxyl-terminal hydrolase 1 (Homo sapiens) (UniProt O94782) (assay: Inhibitors of USP1/UAF1: Pilot qHTS (AID 504865;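 further: rhodamine fluorescence freed from ubiquitin-rhodamine substrate followed over time; top concentration of the series differs between compounds; nearly all actives have a fitted effect of over 35% in size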)). Conditions: purified USP1/UAF1, Ub-rhodamine cleavage fluorescence; series mostly up to 114 µM; activity change, negative = inhibition: at the top concentration.
Procedure, shortened: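 USP1/UAF1 complex at 1 nM preincubated 15 min at room temperature with compound, then Ub-Rho substrate added at 150 nM final. Fluorescence (480/540 nm) read kinetically in 50 mM HEPES pH 7.8, 0.5 mM EDTA, 1 mM TCEP, 0.1 mg/ml BSA, 0.01% Tween-20.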
On the % scale 0 is the no-effect control and ±100 the full control effect.

Ubiquitin carboxyl-terminal hydrolase 1 (Homo sapiens), sequence (O94782 whole entry, looked up): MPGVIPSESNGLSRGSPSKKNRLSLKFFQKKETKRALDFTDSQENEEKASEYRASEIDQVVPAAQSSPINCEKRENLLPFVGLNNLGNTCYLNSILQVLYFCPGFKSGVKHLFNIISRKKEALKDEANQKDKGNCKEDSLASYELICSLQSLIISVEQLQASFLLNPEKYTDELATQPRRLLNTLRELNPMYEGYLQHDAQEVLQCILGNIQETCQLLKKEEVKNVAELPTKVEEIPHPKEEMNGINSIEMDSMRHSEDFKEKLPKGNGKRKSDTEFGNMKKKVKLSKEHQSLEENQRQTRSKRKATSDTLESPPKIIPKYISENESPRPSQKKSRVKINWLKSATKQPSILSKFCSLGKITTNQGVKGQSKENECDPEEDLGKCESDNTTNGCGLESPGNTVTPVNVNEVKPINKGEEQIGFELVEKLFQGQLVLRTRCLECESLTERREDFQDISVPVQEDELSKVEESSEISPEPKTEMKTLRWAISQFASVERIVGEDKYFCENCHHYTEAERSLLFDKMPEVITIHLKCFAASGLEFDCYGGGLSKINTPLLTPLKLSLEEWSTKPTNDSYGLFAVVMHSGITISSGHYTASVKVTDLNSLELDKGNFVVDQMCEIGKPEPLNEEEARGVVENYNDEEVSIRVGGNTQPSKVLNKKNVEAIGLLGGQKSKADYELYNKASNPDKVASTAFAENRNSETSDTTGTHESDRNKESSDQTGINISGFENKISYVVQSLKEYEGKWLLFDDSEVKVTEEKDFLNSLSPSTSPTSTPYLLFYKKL

Question: How did the “activity change, negative = inhibition” value turn out when `CCOc1cc(N)c(Cl)cc1C(=O)NCC1CN(Cc2ccc(F)cc2)CCO1` (configuration not stated) was run?
Answer: -12.2% (inactive)

Question: Which “activity change, negative = inhibition” value does the source give for `CNC1CCCN(c2c(F)cc3c(=O)c(C(=O)O)cn(C4CC4)c3c2OC)C1` (configuration not stated) here?
Answer: -1.07% (inactive)

Question: With `CC(C)(C#N)c1cc(Cn2cncn2)cc(C(C)(C)C#N)c1` as the molecule, how does the “activity change, negative = inhibition” value read?
Answer: -6.34% (inactive)

Question: For `N[C@@H](C(=O)N[C@@H]1C(=O)N2C(C(=O)O)=C(Cl)CS[C@H]12)c1ccccc1`, which “activity change, negative = inhibition” value is on record?
Answer: -4.74% (inactive)

Question: With `CC[C@H](NC(C)C)[C@H](O)c1ccc(O)c2[nH]c(=O)ccc12` as the molecule, how does the Potency read?
Answer: inactive

Question: How did the Potency turn out when `O=S(=O)(O)CCS` was run?
Answer: inactive

Question: How did the “activity change, negative = inhibition” value turn out when `Cc1ccnc2c1NC(=O)c1cccnc1N2C1CC1` was run?
Answer: -4.42% (inactive)

Source: PubChem BioAssay (NCATS)
